About 900 (1.7%) of roughly 53,000 compounds showed an effect of 50% or more. The full list was thinned out, with strong results kept by preference.
test system: Mycobacterium tuberculosis; experiment: Cornell - Phenotypic assay to identify agents that inhibit growth of Mycobacterium tuberculosis; type: functional; set-up: scale not given: direction of the effect not stated beside the values; details: 10 mM as filed; unlikely as a test dose

Compared with `COCCC1COC2(CCN(C(=O)c3ccncc3)CC2)C1.O=C(O)C(F)(F)F` (stereo not drawn), `O=C(c1cc(-n2cccn2)ccn1)N(CC1CCC1)CC(F)(F)F` is higher in “Percent Effect” value: -13.79% for the first, 16.8% for the second.

First: c1ccc(-n2ncc(CN3CCCC(Cn4cncn4)C3)n2)cc1 (stereo not drawn)
Second: Cn1cc(CN2CCCC23CCN(c2nc4ccccc4s2)CC3)cn1
The “Percent Effect” value of the first is lower: 2.145% for the first, 13.88% for the second.

First: CCC1c2cccn2CCN1C(=O)c1ccc2nonc2c1 (stereo not drawn)
Second: CCCC1c2cccn2CCN1C(=O)Cn1cnc2sc(C)cc2c1=O (stereo not drawn)
The “Percent Effect” value of the first is lower: 10.7% for the first, 53.74% for the second.

Compared with `CCC1c2ccc(C)n2CCN1C(=O)Cn1cnc2sc(C)cc2c1=O` (stereo not drawn), `Cc1cc2c(=O)n(CC(=O)N3CCn4cccc4C3C(C)C)cnc2s1` (stereo not drawn) is higher in “Percent Effect” value: 27.93% for the first, 56.81% for the second.

Compared with `CCC(C)NC(=O)Cn1ccc2sc(C)cc2c1=O` (stereo not drawn), `Cc1cc2c(=O)n(CCOCCO)cnc2s1` is lower in “Percent Effect” value: 17.39% for the first, 14.22% for the second.

Compared with `Cc1nn(C)cc1C(=O)Nc1cccc(CN2CCC(CO)CC2)c1`, `Cc1cc(NC(=O)C(c2cccc(F)c2)N2CCOCC2)sn1` (stereo not drawn) is higher in “Percent Effect” value: -50.57% for the first, -15.26% for the second.

First: Cc1nc2ccccn2c1CC(=O)N[C@@H]1CC[C@@H](N2CCCC2)[C@@H]1O
Second: NC(=O)C1CCCN1C(=O)c1cc(C2CC2)nc2ccc(F)cc12 (stereo not drawn)
The “Percent Effect” value of the first is higher: 13.48% for the first, -27.79% for the second.

Going from `Cc1cc(C)c2[nH]c(=O)c(CN3CCCC(O)(CO)C3)cc2c1` (stereo not drawn) to `Cc1cc(C)c2[nH]c(=O)c(CN3CCC(O)(CN(C)C)C3)cc2c1` (stereo not drawn), the “Percent Effect” value falls from 23.96% to 15.85%.

First: Cc1cc(C)c2[nH]c(=O)c(CN3CCCC4(C3)CN(C)C(=O)O4)cc2c1 (stereo not drawn)
Second: Cc1nc[nH]c1CN1CCCN(c2nc3ccccc3s2)CC1
The “Percent Effect” value of the first is higher: 65.13% for the first, 3.174% for the second.

First: Cc1nc[nH]c1CN1CCCC12CCN(c1nc3ccccc3s1)CC2
Second: c1ccc2sc(N3CCC4(CCCN4Cc4ncc[nH]4)CC3)nc2c1
The “Percent Effect” value of the first is lower: -4.142% for the first, 60.65% for the second.

Compared with `Cc1nc(CN2CCCC23CCN(c2nc4ccccc4s2)CC3)co1`, `Cc1cc(C(=O)N2CCN(c3nc4ccccc4s3)CC2)no1` is lower in “Percent Effect” value: 53.88% for the first, -60.39% for the second.

First: CCn1ccc(-c2cc(C(=O)O)n3ncc(Br)c3n2)n1
Second: CN(C(=O)Cn1nc(-c2ccccc2F)ccc1=O)C1CCS(=O)(=O)C1 (stereo not drawn)
The “Percent Effect” value of the first is higher: 19.03% for the first, 18.26% for the second.

Compared with `CC(C)Cn1ccnc1CNC(=O)N1CCCC1CN1CCOCC1` (stereo not drawn), `COCc1ncc(CN2CCC3(CCNC(=O)CC3)CC2)cn1` is higher in “Percent Effect” value: 7.761% for the first, 18.36% for the second.

First: COC(=O)C(NC(=O)Nc1ccc(C(C)=O)cc1)C(C)C (stereo not drawn)
Second: COCCN(C)Cc1cn(C)nc1-c1ccc2c(c1)OCCO2
The “Percent Effect” value of the first is higher: 6.824% for the first, -52.38% for the second.
